The nature of the experiment: viability loss with induced miR-34 in A549 – imaging, A549 dox-inducible miR-34, nuclei and caspase counts, primary screen (AID 1347080). Also: test concentration not given here. The following applies: A549 miR-34 inducible, Hoechst nuclei count, 48 h; measured here: total cells without miR-34 induction.
`Cc1nnsc1C(=O)Nc1ccc(-n2nc(C(F)(F)F)cc2C(F)(F)F)cc1` yielded a cell count of 5430.

In turn, `CCCCC[C@H](O)/C=C/[C@H]1CC[C@@H](O)[C@@H]1C/C=C\CCCC(=O)O` gave a cell count of 6110.

With `CCOC(=O)c1ccnc(C(=O)OCC)c1`, the cell count amounted to 5690.

Consider `CCCCC(C)(C)[C@H](O)/C=C/[C@H]1[C@H](O)CC(=O)[C@@H]1CC(=O)CCCCC(=O)O`, for which the cell count amounted to 6180.

Take `CCCCC[C@H](O)/C=C/[C@H]1[C@H](O)CC(=O)[C@@H]1CCCCCCCCC(=O)O`: the cell count came to 5700.

The molecule `CC(C)CCCCCCC/C=C\C(=O)O` displayed a cell count of 5880.

In the case of `CCCCC[C@H](O)/C=C/[C@H]1C2COC(C2)[C@@H]1C/C=C/CCCC(=O)O` (stereo partly specified), the cell count is 6410.

Turning to `CCCCC/C=C\C/C=C\C/C=C\C/C=C\CCCC(=O)SCC(O)CO` (stereo unspecified), the cell count is 5540.

The molecule `CCCCC[C@H](O)/C=C/[C@@H]1[C@@H](C/C=C/CCCC(=O)O)[C@H](O)C[C@H]1O` had a cell count of 5540.

In turn, `CCCCCC(=O)CC[C@H]1C(=O)C=C[C@@H]1C/C=C\CCCC(=O)O` came in with a cell count of 5330.

As for `CC(C)CC[C@@H](O)[C@@H](C)C1CCC2C3CC=C4C[C@@H](O)CC[C@]4(C)C3CC[C@@]21C` (stereo partly specified), the cell count worked out at 5530.

These data come from PubChem BioAssay.
